Screens: PubChem, National Center for Advancing Translational Sciences (NCATS)
KDM5B inhibitor: blocks human KDM5B histone demethylase activity. KDM5B demethylase, FDH-coupled NADH fluorescence (FDH is formaldehyde dehydrogenase). Potency, µM (highest dose often 57.7 µM), most hits filed as inhibitors. Q9UGL1. 220,000 compounds, 2.6% hits. AID 1347165; active = well fitted inhibition curve with a large enough effect; note: nearly all actives have a fitted effect of over 70% in size
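Measured: NADH fluorescence change, 30 min, RT. System: KDM5BΔAP 200 nM final, H3K4me3 peptide, α-KG, Fe(II), ascorbate, NAD⁺ plus FDH, pH 7.5 HEPES. Compounds: titrated, 10 min pre-incubation with enzyme.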
Of the large screens only hits and unclear results are named; the others gave an inactive call. This excerpt belongs to a sample that is enriched for hits.

CCN(C(=O)CSc1nc2ccc(OC)cc2[nH]1)C1CCS(=O)(=O)C1 (stereo not given)	none
O=c1cc(CSc2nnc(-c3ccccc3)o2)nc2sc(C3CC3)nn12	none
Cn1cc(C(=O)Nc2ccc(Cl)c(Cl)c2)cn1	none
O=[S+]1([O-])CCN(Cc2ccc(-c3cnc4c(OCc5ccccc5)nccn34)cc2)CC1	KDM5B inhibitor 22µM
CCN(Cc1ccccc1)C(=O)c1cc2c(N3CCCC3)nc(C)cn2n1	KDM5B inhibitor 25.1µM
COc1ccc(CC(=O)Nc2ccc3n(c2=O)C[C@H]2C[C@@H]3CN(C(=O)c3ccc(-c4ccccc4)cc3)C2)cc1	KDM5B inhibitor 25µM
O[C@]1(c2ccccc2)CCN(Cc2ccncc2)C[C@H]1N1CCCC1	KDM5B inhibitor 6.3µM
CC[C@H]1CN(C(=O)c2ccc(F)cc2)CC[C@H]1CC(=O)NC1CC1	none
CN(CC(=O)N1CCc2nc3cc(-c4ccccc4)[nH]n3c(=O)c2C1)S(=O)(=O)c1cnc[nH]1	KDM5B inhibitor 28.2µM
Cc1cccc(CNC(=O)c2cc3c(N4CCCC4)nc(C)cn3n2)c1	none
CCCc1noc(-c2cccn3c(CNC(=O)c4cccc5[nH]ccc45)nnc23)n1	none
Cc1ccc(Nc2cc(C(=O)N3CCOCC3)c3ccccc3n2)cc1	none
Cc1ccc(S(=O)(=O)Oc2ccc3c(C(F)(F)F)cc(=O)oc3c2)cc1	none
O=C(Nc1cnc(-c2ccc(Cl)cc2)nc1)c1ccc(F)c(F)c1	none
COc1nc2ccccc2nc1N1CCC(C(=O)Nc2ccc(C)cc2)CC1	none
Cc1cc(C)c2c(=O)cc(C(=O)Nc3onc4c3CC(C)CC4)oc2c1 (stereo not given)	none
COc1cc(Nc2ccc3nnc(-c4ccccn4)n3n2)cc(OC)c1OC	none
Cc1cc2cc(-c3c(C)noc3C)nc(N(C)CCN(C)C)c2o1	none
Cc1cccc(NS(=O)(=O)c2cc(-c3ccno3)oc2C)c1C	none
O=C(COCc1cc(-c2cccs2)on1)Nc1cc(C(F)(F)F)ccc1Cl	none
O=C([C@H]1Cc2ccccc2CN1)N1CCC(c2nccn2CC2CC2)CC1	none
COc1cccc(CNC(=O)c2cc3n(n2)CC(c2ccc(Cl)cc2)OC3)c1 (stereo not given)	none
Cc1ccccc1CN1CCN(S(=O)(=O)c2ccc(CC(=O)O)s2)CC1	none
O=C(Nc1cnc(-c2cccc(Cl)c2)nc1)c1cc(F)cc(F)c1	KDM5B inhibitor 25.1µM
CC(=O)N1CCC(N2CC[C@H](c3nc4ccccc4s3)C2)CC1	KDM5B inhibitor 31.6µM
CNC(=O)C1CCN(C(=O)N2CC3CC(C2)[C@H]2CCCC(=O)N2C3)CC1 (stereo not given in full)	none
Cc1ccccc1-c1ccc2c(n1)CN(Cc1ccccc1)C(=O)CO2	none
COc1cccc(N2CCN(C(=O)c3cc4cc(Cl)ccc4[nH]3)CC2)c1	none
COc1ccc(-c2nn(-c3ccccc3)cc2CN2CCC(CO)CC2)c(F)c1	none
O=C(Nc1ccccc1)N1Cc2[nH]cnc2C[C@H]1c1nc(-c2ccc3ccccc3c2)no1	none
Cc1cccc(COC(=O)c2nn(Cc3ccccc3)c(=O)c3ccccc23)c1	none
C=CCc1c(C)[nH]c2c(C)cccc2c1=S	none
COc1ccccc1CCC(=O)Nc1cccn2nc(C(C)C)nc12	none
CCOc1c(Cl)cc(/C=C(/C#N)c2nc3ccc(C)cc3[nH]2)cc1Cl	none
Cc1ccc(NC(=O)N2Cc3[nH]cnc3C[C@H]2c2nc(-c3ccncc3)no2)cc1	none
CCCCn1nc(C(=O)NN2C(=O)NC3(CCCCC3)C2=O)c2ccccc2c1=O	none
COc1cccc(C(O)c2nc3ccccc3n2C(C)C)c1OC (stereo not given)	none
Cc1ccc(NC(=O)c2cncn2-c2ccccc2)cc1S(=O)(=O)Nc1ccccc1F	none
CC1CCCC(C)N1C(=O)COC(=O)c1cccc(S(=O)(=O)N(C)c2ccccc2)c1 (stereo not given)	none
CC(C)NC(=O)c1ccc(-c2ccc(N3CCCCCC3)nc2)cc1	none
CCCCn1c(=N)n(CCOc2ccccc2OC)c2ccccc21	none
CCCCNc1nc(-c2ccncc2)nc2ccccc12	none
O=C(c1nccc2ccccc12)N1CCC(c2noc(C3CC3)n2)C1 (stereo not given)	none
O=C(NC1CCCCCCC1)c1ccncc1	none
Cc1ccc(C(=O)NCc2nnc3c(-c4nc(C)no4)cccn23)cc1	KDM5B inhibitor 28µM
CCCC(=O)Nc1cccc(C(=O)NC(C(=O)O)c2c(C)n[nH]c2C)c1 (stereo not given)	none
Cc1ccc2oc(C(=O)NC3CCN(C(=O)c4ccco4)CC3)cc(=O)c2c1	none
COC(=O)c1sc2cccc(F)c2c1S(=O)(=O)N1CCN(c2cccc(C)c2C)CC1	none
O=C1N[C@@H]2CCN(S(=O)(=O)c3cccs3)[C@@H]2C(=O)N1Cc1ccccc1	none
COCCNC(=O)c1cc2n(n1)CC(c1ccc(Br)cc1)OC2 (stereo not given)	none
O=c1[nH]c(CSc2nc3ccccc3o2)nc2cc(Cl)ccc12	none
CCn1cc(C(=O)NC2CCN(S(C)(=O)=O)CC2)c2ccccc21	none
CN(C)CCNC(=O)Cc1c[nH]c2ncc(-c3ccccc3)cc12	KDM5B inhibitor 35µM
Cc1ccc(CNC(=O)Cn2ccn3nc4c(c3c2=O)CCCCC4)cc1	KDM5B inhibitor 5.6µM
Cc1ccc2[nH]c(=O)c(C3=NN(C(=O)c4cccs4)C(c4ccco4)C3)c(-c3ccccc3)c2c1 (stereo not given)	none
CCCc1noc(-c2cccn3c(CNC(=O)c4ccc(OC)cc4C)nnc23)n1	none
Cc1nc(-c2ccc(C)c(S(=O)(=O)N3CCCCC3C)c2)cs1 (stereo not given)	none
CCCc1nnc(NC(=O)C2CC(=O)N(c3n[nH]c4cccc(F)c34)C2)s1 (stereo not given)	none
CN(C)c1cc(N2CCCC(NC(=O)NCc3ccccc3)C2)ncn1 (stereo not given)	none
CC1=C[C@@H](CN2CCOCC2)[C@H](C(C)C)C[C@H]1Cc1nnc(-c2ccc(N(C)C)cc2)o1	KDM5B inhibitor 35µM
COc1ccc(C)cc1S(=O)(=O)N1CCCC(C(=O)NCc2ccccn2)C1 (stereo not given)	none
Cc1noc(C)c1-c1cc2c(c(-c3cccc(O)c3)c1)C(=O)N(C)C2	none
CC(C)c1ncc(-c2cc(C(=O)N(C)C(C)C)c3ccc(F)cc3n2)cn1	none
CN(C)CC(=O)Nc1ccc2n(c1=O)C[C@H]1C[C@@H]2CN(C(=O)c2ccc3ccccc3c2)C1	none
c1ccc(-c2ccc(CNC3CC3)cc2)cc1	none
CCOc1ccc(NC(=O)CCNc2c(C)nc3cnccn23)cc1	KDM5B inhibitor 20µM
COC(=O)C(NC(=O)N1CCc2nc3cc(-c4ccccc4)[nH]n3c(=O)c2C1)C(C)C (stereo not given)	KDM5B inhibitor 25µM
CCc1ccc(C(=O)N2CCC[C@H]2c2nc(-c3ccc(OC)c(OC)c3)no2)cc1	none
Cc1c(C(=O)NCCc2nnc3n2CCCCC3)sc2ccccc12	none
Cn1nc(C(=O)N2CCOCC2)cc1C(=O)Nc1ccc(Cl)cc1Cl	none
CCn1ccc(C(=O)N2CC(c3nc(CCOCC4CC4)no3)C2)n1	none
O=C(c1ccc(N2C(=O)c3ccccc3C2=O)cc1)N1CCCCC1	none
CC(=O)c1cccc(-n2c(=O)c3c4c(sc3n(CC(=O)c3ccccc3)c2=O)CN(C(C)=O)CC4)c1	none
COc1ccc(S(=O)(=O)N(CC(=O)Nc2ccccc2Cl)Cc2ccccc2)cc1	none
O=C(NC1CCCCC1)N1Cc2[nH]cnc2C[C@H]1c1nc(-c2cccc([N+](=O)[O-])c2)no1	KDM5B inhibitor 4µM
O=C(CCc1cccs1)Nc1ccc2c(c1)OCCCO2	none
O=C(Nc1cnc(-c2cccc(Cl)c2)nc1)c1ccc(F)cc1F	none
OCC1(Cc2ccc(F)cc2F)CCCN(c2cnc3ccccc3n2)C1 (stereo not given)	KDM5B inhibitor 28µM
COc1ccc(/C=N/NC(=O)c2ccc3nc[nH]c3c2)cc1	none
Cc1cc(C(=O)COc2ccc([N+](=O)[O-])cc2)c(C)n1C1CC1	none
Cc1cn2nc(C(=O)NCCc3ccc(S(N)(=O)=O)cc3)cc2c(N2CCCC2)n1	none
N#Cc1ccc(N2C[C@@H]3OCC(=O)N(CC4CCCCC4)[C@@H]3C2)nc1	KDM5B inhibitor 35.5µM
